PubChem BioAssay AID1159580 (chemical genetic matrix, 2015)
Where “and” joins values, the source holds several entries; their conditions need not be identical. Equal entries are not always repeated. Out of some 5,500 compounds screened, about 2,000 (36%) were called active. Not shown: some 18% with an inconclusive outcome. No stated cut-off is given here; in the data, active means normalized growth mostly below about 0.91 (no sharp cut-off); inconclusive means no clear call, values can overlap the other calls; inactive means mostly above about 0.92. Some of the results follow.

Experiment: chemical genetic growth profiling, strain panel (AID 1159580);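 further: tested at 20 µM; growth read once vehicle control cultures reached saturation at 30 °C; 1 = growth at the plate median or of vehicle wells; lower values mean less growth of the strain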
Details: S. cerevisiae deletion strains, growth OD
[1] = locus YAL040C, strain CLN3, active compounds read low
[2] = locus YCL061C, strain MRC1 (second series), active compounds read low
[3] = locus YDR150W, strain NUM1, active compounds read low
[4] = locus YDR363W, strain ESC2, active compounds read low
[5] = locus YER002W, strain NOP16, active compounds read low
[6] = locus YGR078C, strain PAC10, active compounds read low
[7] = locus YMR307W, strain GAS1, active compounds read low
[8] = locus YNL175C, strain NOP13, active compounds read low
[9] = locus YNL197C, strain WHI3, active compounds read low
[10] = locus YNL224C, strain SQS1, active compounds read low
[11] = locus YNL322C, strain KRE1, active compounds read low
[12] = locus YOR083W, strain WHI5 (second series), active compounds read low
[13] = locus YAL013W, strain DEP1, active compounds read low
[14] = locus YBR229C, strain ROT2, active compounds read low
[15] = locus YDL101C, strain DUN1, active compounds read low
[16] = locus YDL134C, strain PPH21, active compounds read low
[17] = locus YEL061C, strain CIN8, active compounds read low
[18] = locus YHR030C, strain SLT2, active compounds read low
[19] = locus YJR043C, strain POL32, active compounds read low
[20] = locus YJR075W, strain HOC1, active compounds read low
[21] = locus YKL190W, strain CNB1, active compounds read low
[22] = locus YLR039C, strain RIC1, active compounds read low
[23] = locus YLR262C, strain YPT6, active compounds read low
[24] = locus YMR263W, strain SAP30, active compounds read low
[25] = locus YNL153C, strain GIM3, active compounds read low

Measured: normalized growth

CCC1(O)CC2CN(CCc3c([nH]c4ccccc34)[C@@](C(=O)OC)(c3cc4c(cc3OC)N(C=O)C3[C@]45CCN4CC=C[C@@](CC)([C@@H](OC(C)=O)[C@]3(O)C(=O)OC)[C@H]45)C2)C1 (some centres not stated)
inactive: [1] 0.979 | [2] 0.991 | [3] 0.999 | [4] 0.986 | [5] 1 | [6] 0.999 | locus YGR229C, strain SMI1, active compounds read low 0.983 | [7] 0.99 | [8] 1.01 | [9] 0.983 | [10] 1 | [11] 0.957 | [12] 0.99

NC(CSCSCC(N)C(=O)O)C(=O)O (configuration not stated)
inactive: [13] 1.01 | locus YBR021W, strain FUR4, active compounds read low 1.01 | [14] 0.998 | locus YCL029C, strain bik1, active compounds read low 0.989 | locus YDL035C, strain GPR1, active compounds read low 1.02 | locus YDL074C, strain BRE1, active compounds read low 1.05 | [15] 1 | [16] 0.988 | locus YDL185W, strain tfp1, active compounds read low 1.01 | locus YDL192W, strain arf1, active compounds read low 0.977 | locus YDR101C, strain arx1, active compounds read low 0.999 | locus YDR162C, strain NBP2, active compounds read low 1.02 | locus YDR318W, strain mcm21, active compounds read low 0.981 | locus YDR388W, active compounds read low 0.986 | locus YDR502C, strain sam2, active compounds read low 1 | [17] 1.02 | locus YER110C, active compounds read low 0.987 | locus YER155C, strain BEM2, active compounds read low 1.01 | locus YER167W, strain BCK2, active compounds read low 1 | locus YGL078C, strain dbp3, active compounds read low 1.01 | locus YGL086W, strain mad1, active compounds read low 1 | locus YGL248W, strain PDE1, active compounds read low 0.997 | locus YGR135W, strain pre9, active compounds read low 0.99 | locus YGR252W, strain gcn5, active compounds read low 1.11 | [18] 1.01 and 1.04 | locus YHR079C, strain IRE1 (second series), active compounds read low 0.987 | locus YHR079C, strain IRE1, active compounds read low 1.04 | locus YHR094C, strain hxt1, active compounds read low 0.985 | locus YHR129C, strain ARP1, active compounds read low 0.995 | locus YHR200W, strain rpn10, active compounds read low 0.997 | locus YIL066C, strain RNR3, active compounds read low 1.01 | locus YIL073C, strain SPO22, active compounds read low 1.06 | locus YIL125W, strain kgd1, active compounds read low 1.01 | locus YIR030C, strain dcg1, active compounds read low 0.999 | locus YJL095W, strain BCK1, active compounds read low 1.01 and 1.02 | locus YJL134W, strain LCB3, active compounds read low 1.01 | locus YJL168C, strain set2, active compounds read low 0.982 | locus YJL187C, strain SWE1 (second series), active compounds read low 1.01 | [19] 1.01 | locus YJR066W, strain TOR1, active compounds read low 0.979 | [20] 1.01 | locus YKL009W, strain mrt4, active compounds read low 1.01 | locus YKL068W, active compounds read low 1 | locus YKL085W, strain MDH1 (second series), active compounds read low 0.998 | locus YKL085W, strain MDH1, active compounds read low 0.998 | [21] 1.01 | locus YKR001C, strain vps1, active compounds read low 1.02 | [22] 1.1 | locus YLR058C, strain SHM2, active compounds read low 1 | locus YLR102C, strain apc9, active compounds read low 0.979 | locus YLR113W, strain HOG1, active compounds read low 1.04 | [23] 1.12 | locus YLR268W, strain sec22, active compounds read low 1.02 | locus YLR330W, strain CHS5, active compounds read low 1.01 | locus YLR342W, strain FKS1 (second series), active compounds read low 1.02 | locus YLR371W, strain rom2, active compounds read low 0.977 | locus YLR418C, strain cdc73, active compounds read low 1.01 | locus YML016C, strain PPZ1, active compounds read low 1 | locus YML032C, strain rad52, active compounds read low 0.992 | locus YML124C, strain tub3, active compounds read low 0.99 | locus YMR078C, strain ctf18, active compounds read low 0.988 | locus YMR223W, strain ubp8, active compounds read low 0.994 | [24] 1.01 | [7] 1.02 | locus YNL067W, strain RPL9B, active compounds read low 1 | [25] 1 | locus YNL183C, strain NPR1, active compounds read low 0.983 | locus YNL233W, strain BNI4, active compounds read low 1.02 | locus YNL250W, strain rad50, active compounds read low 1.02 | locus YNL271C, strain bni1, active compounds read low 1.01 | locus YNL298W, strain CLA4, active compounds read low 1 | locus YNL307C, strain MCK1, active compounds read low 0.987 | locus YNR052C, strain pop2, active compounds read low 0.999 | locus YOL012C, strain htz1 0.928 | locus YOL147C, strain pex11, active compounds read low 0.991 | locus YOR061W, strain CKA2, active compounds read low 1.01 | locus YOR069W, strain VPS5, active compounds read low 1.01 | locus YOR136W, strain idh2, active compounds read low 0.996 | locus YOR144C, strain elg1, active compounds read low 0.984 | locus YOR184W, strain ser1, active compounds read low 0.995 | locus YOR231W, strain MKK1, active compounds read low 1.04 | locus YOR316C, strain cot1, active compounds read low 0.98 | locus YPL256C, strain CLN2, active compounds read low 1.02 | locus YPR119W, strain clb2, active compounds read low 0.987 | locus YPR141C, strain kar3, active compounds read low 0.997 | locus YPR163C, strain tif3, active compounds read low 0.999 | locus YPR167C, strain met16, active compounds read low 0.988 | strain wtn01, active compounds read low 1.04

FC(F)(F)c1cc(CO[C@H]2CCCN[C@H]2c2ccccc2)cc(C(F)(F)F)c1
inactive: [13] 0.988 | [1] 0.998 | [2] 0.975 | [4] 0.96 | [5] 1.04 | [24] 0.999 | [7] 0.964 | locus YNL128W, strain TEP1, active compounds read low 1.05 | [25] 0.823 | [8] 1.04 | [9] 1.07 | [10] 1.03 | [12] 0.913

Cn1c2c(c3c1CCCC3)CCCC2
active: [25] 0.873
inactive: [13] 0.995 | [14] 1.03 | locus YCL061C, strain MRC1, active compounds read low 1.01 | [15] 0.974 | [16] 1.02 | [3] 1.02 | [17] 0.988 | [6] 1.01 | [18] 1.01 | locus YHR087W, strain rtc3, active compounds read low 0.992 | [19] 1.02 | [20] 1.02 | [21] 1.02 | [22] 0.925 | locus YLR058C, strain SHM2 (second series), active compounds read low 1.02 | locus YLR085C, strain ARP6, active compounds read low 1 | [23] 0.974 | locus YML094W, strain GIM5, active compounds read low 0.972 | locus YMR219W, strain ESC1, active compounds read low 1.02 | [24] 1 | locus YNL298W, strain CLA4 (second series), active compounds read low 1.02 | [11] 1.01 | locus YNR030W, strain Alg12, active compounds read low 1.03 | locus YOL006C, strain TOP1, active compounds read low 1 | locus YPL055C, strain LGE1, active compounds read low 1.08 | locus YPL241C, strain CIN2, active compounds read low 1.01 | locus YPR135W, strain CTF4, active compounds read low 1.06
